# Laboratory results published in ChEMBL document CHEMBL1961873, “Compounds: GSK PKIS; Assays: Nanosyn kinase panel” (2012).
# Key:
# [1] = system: Proto-oncogene tyrosine-protein kinase receptor Ret (Homo sapiens), P07949 [Y791F]; details: at 1 µM
# [2] = target: Macrophage-stimulating protein receptor (Homo sapiens) (UniProt Q04912); details: at 0.1 µM
# [3] = target: Macrophage-stimulating protein receptor (Homo sapiens) (UniProt Q04912); details: at 1 µM
# [4] = target: Proto-oncogene tyrosine-protein kinase ROS (Homo sapiens) (UniProt P08922); details: at 0.1 µM
# [5] = target: Proto-oncogene tyrosine-protein kinase ROS (Homo sapiens) (UniProt P08922); details: at 1 µM
# [6] = target: Proto-oncogene tyrosine-protein kinase Src (Homo sapiens) (UniProt P12931); details: at 0.1 µM
# Chain of Proto-oncogene tyrosine-protein kinase Src (Homo sapiens) (P12931 2-536 limits assumed): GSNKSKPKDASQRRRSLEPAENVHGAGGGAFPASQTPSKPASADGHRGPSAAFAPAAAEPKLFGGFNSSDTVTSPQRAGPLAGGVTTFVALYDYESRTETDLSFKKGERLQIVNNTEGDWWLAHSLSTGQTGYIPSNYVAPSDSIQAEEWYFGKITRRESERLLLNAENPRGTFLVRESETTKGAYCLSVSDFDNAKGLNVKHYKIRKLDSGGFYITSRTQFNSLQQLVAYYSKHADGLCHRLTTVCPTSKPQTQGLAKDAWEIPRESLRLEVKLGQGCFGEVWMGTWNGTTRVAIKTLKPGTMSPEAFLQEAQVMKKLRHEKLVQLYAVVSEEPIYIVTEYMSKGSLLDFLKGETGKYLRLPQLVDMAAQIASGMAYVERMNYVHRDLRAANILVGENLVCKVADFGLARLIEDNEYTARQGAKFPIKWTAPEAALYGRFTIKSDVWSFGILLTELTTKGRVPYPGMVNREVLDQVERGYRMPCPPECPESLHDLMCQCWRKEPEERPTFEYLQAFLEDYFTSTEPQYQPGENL
# [7] = target: Proto-oncogene tyrosine-protein kinase Src (Homo sapiens) (UniProt P12931); details: at 1 µM
# [8] = target: Tyrosine-protein kinase Srms (Homo sapiens) (UniProt Q9H3Y6); details: at 0.1 µM
# Chain of Tyrosine-protein kinase Srms (Homo sapiens) (Q9H3Y6 whole entry): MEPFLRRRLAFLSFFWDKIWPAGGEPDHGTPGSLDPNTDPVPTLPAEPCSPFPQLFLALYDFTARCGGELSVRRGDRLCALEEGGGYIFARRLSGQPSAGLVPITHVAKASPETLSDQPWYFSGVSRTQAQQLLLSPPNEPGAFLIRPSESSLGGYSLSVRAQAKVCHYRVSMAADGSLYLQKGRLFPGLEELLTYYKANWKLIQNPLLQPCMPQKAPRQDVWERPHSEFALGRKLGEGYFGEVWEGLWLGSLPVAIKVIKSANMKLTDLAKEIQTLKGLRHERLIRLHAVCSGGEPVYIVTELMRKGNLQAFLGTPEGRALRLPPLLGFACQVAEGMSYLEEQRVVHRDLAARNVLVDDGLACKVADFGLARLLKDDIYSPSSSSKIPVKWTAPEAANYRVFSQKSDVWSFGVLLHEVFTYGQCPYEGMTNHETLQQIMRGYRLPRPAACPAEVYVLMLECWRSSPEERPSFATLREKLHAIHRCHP
# [9] = target: Tyrosine-protein kinase Srms (Homo sapiens) (UniProt Q9H3Y6); details: at 1 µM
# [10] = target: Tyrosine-protein kinase SYK (Homo sapiens) (UniProt P43405); details: at 0.1 µM;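 note: reported percentages are mean inhibition values for SYK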
# Chain of Proto-oncogene tyrosine-protein kinase receptor Ret (Homo sapiens), P07949 [Y791F] (P07949 whole entry Y791F): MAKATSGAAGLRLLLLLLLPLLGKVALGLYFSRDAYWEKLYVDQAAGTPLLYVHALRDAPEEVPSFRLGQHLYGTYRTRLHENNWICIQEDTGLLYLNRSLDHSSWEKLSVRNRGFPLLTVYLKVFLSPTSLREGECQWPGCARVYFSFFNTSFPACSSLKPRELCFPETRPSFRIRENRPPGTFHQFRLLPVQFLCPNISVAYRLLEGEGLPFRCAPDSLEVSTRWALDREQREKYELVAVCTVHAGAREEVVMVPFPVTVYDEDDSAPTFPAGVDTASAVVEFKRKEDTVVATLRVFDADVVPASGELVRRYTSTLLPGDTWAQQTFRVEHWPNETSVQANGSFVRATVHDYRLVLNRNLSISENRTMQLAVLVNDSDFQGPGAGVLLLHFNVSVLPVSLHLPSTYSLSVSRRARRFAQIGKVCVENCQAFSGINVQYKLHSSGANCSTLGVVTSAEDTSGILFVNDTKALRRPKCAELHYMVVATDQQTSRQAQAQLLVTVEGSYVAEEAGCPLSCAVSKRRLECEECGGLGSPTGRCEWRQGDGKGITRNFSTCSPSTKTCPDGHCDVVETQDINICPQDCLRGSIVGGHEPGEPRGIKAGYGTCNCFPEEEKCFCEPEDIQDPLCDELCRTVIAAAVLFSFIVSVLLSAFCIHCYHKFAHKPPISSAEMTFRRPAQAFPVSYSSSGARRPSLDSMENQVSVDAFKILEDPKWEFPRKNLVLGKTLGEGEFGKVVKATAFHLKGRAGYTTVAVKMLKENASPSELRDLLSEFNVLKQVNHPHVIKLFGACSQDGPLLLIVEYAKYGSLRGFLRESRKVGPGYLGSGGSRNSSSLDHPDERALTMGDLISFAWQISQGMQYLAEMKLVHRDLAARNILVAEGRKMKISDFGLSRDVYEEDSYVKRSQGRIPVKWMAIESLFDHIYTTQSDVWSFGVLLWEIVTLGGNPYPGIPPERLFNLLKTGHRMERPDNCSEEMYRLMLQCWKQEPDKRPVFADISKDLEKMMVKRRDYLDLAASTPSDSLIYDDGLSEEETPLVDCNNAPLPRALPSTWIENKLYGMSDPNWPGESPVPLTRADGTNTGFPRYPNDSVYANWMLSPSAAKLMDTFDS
# Chain of Macrophage-stimulating protein receptor (Homo sapiens) (Q04912 25-304 limits assumed): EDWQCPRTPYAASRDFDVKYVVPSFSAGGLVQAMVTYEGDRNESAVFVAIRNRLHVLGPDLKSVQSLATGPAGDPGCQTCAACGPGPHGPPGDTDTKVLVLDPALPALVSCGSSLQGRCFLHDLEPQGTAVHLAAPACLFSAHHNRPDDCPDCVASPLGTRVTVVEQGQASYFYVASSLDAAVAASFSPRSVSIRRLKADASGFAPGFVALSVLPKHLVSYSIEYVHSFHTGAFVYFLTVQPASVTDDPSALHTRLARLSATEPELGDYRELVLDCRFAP
# Chain of Macrophage-stimulating protein receptor (Homo sapiens) (Q04912 310-1400 limits assumed): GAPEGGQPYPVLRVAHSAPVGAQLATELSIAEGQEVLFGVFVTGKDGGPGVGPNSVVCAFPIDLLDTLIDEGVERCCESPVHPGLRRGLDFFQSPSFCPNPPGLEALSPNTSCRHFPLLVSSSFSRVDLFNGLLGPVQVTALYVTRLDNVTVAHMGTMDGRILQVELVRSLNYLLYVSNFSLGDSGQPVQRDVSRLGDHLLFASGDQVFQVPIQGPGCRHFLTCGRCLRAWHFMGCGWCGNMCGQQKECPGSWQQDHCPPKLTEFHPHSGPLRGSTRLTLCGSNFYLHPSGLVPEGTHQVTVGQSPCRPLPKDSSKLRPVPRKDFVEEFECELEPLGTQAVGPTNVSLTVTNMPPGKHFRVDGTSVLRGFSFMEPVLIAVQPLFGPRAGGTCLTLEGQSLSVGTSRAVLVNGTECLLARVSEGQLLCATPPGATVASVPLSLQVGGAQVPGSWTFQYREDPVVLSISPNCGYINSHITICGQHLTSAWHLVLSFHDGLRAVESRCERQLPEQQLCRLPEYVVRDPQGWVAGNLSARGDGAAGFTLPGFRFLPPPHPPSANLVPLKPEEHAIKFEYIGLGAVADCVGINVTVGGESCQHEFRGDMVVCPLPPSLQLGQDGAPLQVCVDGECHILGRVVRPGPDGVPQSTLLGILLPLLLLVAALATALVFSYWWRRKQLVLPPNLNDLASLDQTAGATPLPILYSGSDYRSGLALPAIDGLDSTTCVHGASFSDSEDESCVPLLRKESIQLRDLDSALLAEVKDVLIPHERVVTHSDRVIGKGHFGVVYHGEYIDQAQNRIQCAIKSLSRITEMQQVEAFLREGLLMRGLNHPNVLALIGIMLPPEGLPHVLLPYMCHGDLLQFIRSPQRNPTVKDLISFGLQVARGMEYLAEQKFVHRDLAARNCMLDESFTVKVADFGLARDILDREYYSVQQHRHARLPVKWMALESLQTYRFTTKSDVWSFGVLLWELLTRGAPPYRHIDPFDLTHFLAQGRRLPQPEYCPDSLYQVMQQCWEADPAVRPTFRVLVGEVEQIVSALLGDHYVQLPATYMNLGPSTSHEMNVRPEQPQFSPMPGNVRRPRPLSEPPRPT
Compound,inhibition [1],inhibition [2],inhibition [3],inhibition [4],inhibition [5],inhibition [6],inhibition [7],inhibition [8],inhibition [9],inhibition [10]
Nc1nccc(-c2c(-c3ccc(F)cc3)nn3cc(C(F)(F)F)ccc23)n1,3.56%,1.05%,-2.78%,4.58%,2.24%,1.35%,1.39%,0.31%,-1.94%,-0.75%
Nc1nccc(C#Cc2cncnc2Nc2ccc(OCc3cccc(F)c3)c(Cl)c2)n1,10.5%,-0.99%,9.09%,7.35%,16.2%,0.36%,7.62%,0.29%,-3.68%,-6.1%
CN(C)C(=O)O[C@H]1CN[C@H](C#Cc2cc3ncnc(Nc4ccc(OCc5cccc(F)c5)c(Cl)c4)c3s2)C1,9.1%,1.31%,5.82%,4.25%,4.65%,3.86%,6.56%,0.59%,0.93%,-7.75%
CN(C)CCCn1c(-c2nonc2N)nc2cnccc21,8.31%,1.31%,3.53%,5.53%,4.62%,2.96%,6.8%,-0.98%,-4.16%,-4.3%
OCc1ccc(-c2nc(-c3ccccn3)c(-c3ccc4c(c3)OCO4)[nH]2)cc1,6.59%,-1.95%,-0.55%,6.84%,8.11%,-0.99%,10.6%,0.43%,-1.19%,-7.53%
NS(=O)(=O)c1ccc(NC=C2C(=O)Nc3ccc4ncsc4c32)cc1,72.4%,10.4%,56.3%,17.3%,36.8%,14.2%,61.9%,-1.05%,0.07%,-8.02%
COC(=O)c1ccc2c(c1)C(=Cc1cc(Br)c(O)c(Br)c1)C(=O)N2,21.5%,1.56%,3.36%,6.38%,9.41%,8.74%,19.6%,30.9%,75.9%,0.74%
CS(=O)(=O)Nc1cccc(-c2ccc3c(NC(=O)C4CC4)n[nH]c3c2)c1,-0.36%,-6.3%,-6.45%,3.6%,2.79%,1.2%,4.09%,1.35%,-2.43%,-1.34%
O=C1Nc2ccccc2/C1=C/Nc1ccc2[nH]c(=O)[nH]c2c1,67%,5.9%,10.9%,3.89%,11.8%,5.5%,31%,-2.08%,3.2%,3.76%
FC(F)(F)c1ccc(-c2nn3ncccc3c2-c2ccnc(Nc3ccc4c(c3)OCCO4)n2)cc1,43.9%,11.8%,0.63%,7.87%,9.43%,0.84%,15.8%,8.49%,8.73%,3.37%
Oc1cccc(-c2nc(-c3ccccc3)[nH]c2-c2ccncc2)c1,71.2%,1.43%,5.25%,4.41%,9.95%,18.7%,63.2%,3.43%,8.65%,-2.15%
Nc1ccc(C#Cc2cncnc2Nc2ccc(OCc3cccc(F)c3)c(Cl)c2)cc1,4.06%,7.87%,1.71%,1.61%,3.55%,5.95%,3.71%,-2.09%,-0.77%,-0.35%
CS(=O)(=O)CCNCc1nc(-c2ccc3ncnc(Nc4ccc(OCc5cccc(C(F)(F)F)c5)cc4)c3c2)cs1,5.88%,4.48%,2.59%,4.03%,4.18%,6.29%,7.64%,-0.76%,-3.56%,0.35%
NS(=O)(=O)c1cccc(Nc2cc(-c3ccc(F)cc3)n[nH]2)c1,23.6%,-6.54%,8.51%,4.34%,4.36%,3.21%,10.4%,-0.24%,2.26%,-3.53%
CN(C)C(=O)O[C@@H]1CN[C@@H](C#Cc2cc3ncnc(Nc4ccc(OCc5cccc(F)c5)c(Cl)c4)c3s2)C1,0.86%,-3.14%,-2.46%,1.04%,4.92%,3.94%,3.62%,-1.8%,-0.67%,6.58%
Nc1nccc(-c2c(-c3ccc(F)cc3)ncn2CCCN2CCOCC2)n1,24.9%,-1.76%,2.17%,5.06%,5.81%,-0.33%,8.77%,-1.41%,1.12%,-6.28%
CCn1c(-c2nonc2N)nc2ccc(F)cc21,11.3%,0.5%,6.19%,5.7%,8.6%,4.3%,9.9%,-2.63%,-0.49%,3.17%
O=S(=O)(CCOCc1ccc(-c2ccc3ncnc(Nc4ccc(OCc5cccc(F)c5)c(Cl)c4)c3c2)o1)c1ccccc1,7.27%,3.62%,1.46%,2.65%,3.57%,0.66%,0.4%,-1.31%,-2.52%,1.93%
COc1cc(Nc2nccc(-c3cnn4ncccc34)n2)cc(OC)c1,33.6%,4%,22.3%,57%,87%,17.1%,63.9%,0.34%,6.85%,-0.4%
COc1cc2ncnc(Nc3ccc4c(cnn4Cc4ccccc4)c3)c2cc1OC,40%,3.2%,2.02%,6.51%,4.63%,10.1%,41.8%,0.35%,4.63%,4.44%

Compound,inhibition [1],inhibition [2],inhibition [3],inhibition [4],inhibition [5],inhibition [6],inhibition [7],inhibition [8],inhibition [9],inhibition [10]
Cc1ccc2c(c1)/C(=N/Nc1ccc(S(N)(=O)=O)cc1)C(=O)N2,18.2%,-3.95%,-1.57%,2.42%,4.27%,0.59%,6.44%,-1.38%,-2.68%,2.17%
CN(C)c1cc2c(Nc3ccc4c(cnn4Cc4ccccc4)c3)ncnc2cn1,34.4%,1.53%,0.62%,2.34%,2.03%,3.91%,13.1%,-0.2%,1.29%,0.89%
NC(=O)c1cccc(Nc2nccc(Nc3cccc(F)c3)n2)c1,37.9%,-6.8%,5.75%,18.8%,60.8%,16.7%,64.8%,1.56%,5.6%,0.43%
COC(=O)Nc1nc2cc(Oc3ccc(NC(=O)Nc4cccc(Br)c4)cc3)ccc2[nH]1,84.4%,1.47%,2.5%,4.26%,3.1%,3.27%,6.9%,2.26%,3.49%,-1.46%
COc1cccc(-n2nc(C)c3c(N/N=C(\C)c4ccncc4)ncnc32)c1,5.78%,-3.77%,-0.1%,2.71%,4.49%,2.45%,3.26%,0.84%,2.72%,1.37%
CCS(=O)(=O)c1ccc(OC)c(Nc2nccc(N(C)c3ccc4c(C)n[nH]c4c3)n2)c1,80.2%,2.28%,11.8%,12.1%,51.3%,42.5%,81.2%,11.4%,50.3%,-1.92%
Cc1ccc(Nc2ccnc(Nc3cccc(C(N)=O)c3)n2)cc1O,88.7%,0.19%,13.3%,17.4%,61.4%,78.3%,90.7%,10.8%,41%,-7.65%
C[C@@H](Oc1cc(-n2cnc3ccc(OC[C@@H](O)CO)cc32)sc1C(N)=O)c1ccccc1Cl,10.8%,-4.17%,6.85%,1.32%,11.6%,3.67%,5.14%,0.51%,2.19%,1.72%
CN(c1ccc(NC(=O)Nc2ccc(OC(F)(F)F)cc2)cc1)c1ccnc(Nc2cccc(S(N)(=O)=O)c2)n1,92.1%,54.3%,90.5%,15.2%,66.9%,41.9%,86.5%,0.09%,14.3%,-1.49%
Cc1nc(-c2ccccc2)n2nc(NCCCN3CCOCC3)ncc12,4.86%,2.7%,-3.01%,4.45%,2.41%,6.46%,6.81%,2.65%,2.27%,1.44%
COc1cccc(-n2ncc3c(N/N=C/c4ccc(S(C)(=O)=O)cc4)ncnc32)c1,26.7%,29.4%,44.3%,7.29%,27.2%,56.5%,77.4%,4.95%,17.8%,-2.46%
N#Cc1cccc(Nc2nccc(-c3cnn4ncccc34)n2)c1,37.3%,-3.06%,15.6%,32.1%,74.2%,14.3%,66%,1.1%,14.7%,–
CCCN1CCCC(c2ccc(Nc3nc(Nc4cc(F)ccc4C(N)=O)c4cc[nH]c4n3)c(OC)c2)C1 (stereo not drawn),23.6%,0.58%,13.1%,63.8%,81.2%,-0.17%,14.6%,1.99%,22.1%,–
ON=C1CCc2cc(-c3nc(C4CCNCC4)[nH]c3-c3ccncc3)ccc21,8.46%,-6.87%,1.8%,1.07%,2.47%,2.03%,0.66%,0%,-2.67%,2.82%
CCS(=O)(=O)c1ccc(OC)c(Nc2ncc(-c3cccc(OC)c3)o2)c1,67.1%,3.89%,3.42%,9.78%,43.3%,30.7%,79.4%,2.74%,30.6%,-0.11%
NS(=O)(=O)c1ccc(Nc2cc(-c3cccc(O)c3)n[nH]2)cc1,26.2%,5.75%,0.78%,6.66%,12.1%,3.91%,11.9%,-2.79%,-7.29%,-3.9%
Cc1cc(-c2ccccn2)cc(C)c1/C=C/c1cncc(-c2nn[nH]n2)c1,9.36%,3.67%,3.94%,9.51%,10.9%,7.7%,15.4%,-2.18%,11.8%,-0.33%
Cc1ccc2c(-c3ccnc(Nc4cccc(C(F)(F)F)c4)n3)c(-c3ccccc3)nn2n1,37.9%,2.85%,13.6%,7.31%,9.43%,25.3%,72.9%,1.71%,22.1%,0.45%
COc1cc2ncn(-c3cc(OCc4ccccc4S(C)(=O)=O)c(C#N)s3)c2cc1OC,59.1%,-3.29%,8.3%,27.4%,68.7%,3.54%,50.1%,2.07%,26.9%,-8.27%
